These results are taken from PubChem BioAssay (Tox21).

Results filed as inconclusive are left out. Calls of active or inactive are those of the source. Calls follow the shape of the full dose curve.
% is scaled to controls: 0 for no effect and ±100 for the full control effect; potency is read from the fitted curve at half-maximal effect.

A short description of the assay: qHTS assay for small molecule agonists of the p53 signaling pathway - cell viability (AID 651633). Also: nearly all actives have a fitted effect of over 30% in size.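 As to activity change, negative = cytotoxicity: p53RE-bla HCT reporter cells with a stable beta-lactamase p53 reporter.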 The settings on record: p53RE-bla HCT-116 viability, ATP luminescence, 16 h; series mostly up to 83.3 µM; activity change, negative = cytotoxicity: at the top concentration. An excerpt: National Center for Advancing Translational Sciences [NCATS]
NIH Chemical Genomics Center [NCGC]
U.S. Environmental Protection Agency [EPA]
National Institutes of Environmental Health Sciences [NIEHS]
National Toxicology Program [NTP]
U.S. Food and Drug Administration [FDA]
p53, a tumor suppressor protein, is activated following cellular insult, including DNA damage and other cellular stresses. The activation of p53 regulates cell fate by inducing DNA repair, cell cycle arrest, apoptosis, or cellular senescence. The activation of p53, therefore, is a good indicator of DNA damage and other cellular stresses. […] The activation of the reporter gene under culture conditions can be detected by fluorescence intensity. This cell line was used to screen the Tox21 compound library in a 1536-well plate format and to identify agonists that activate the p53 signaling pathway.
Tox21 Assay Protocol Summary:
The p53RE-bla cells were dispensed at 4,000 cells/5 ul/well in 1536-well black wall/clear bottom plates using a Multidrop dispenser. After the assay plates were incubated at a 37 C/5% CO2 incubator for 5 hours, 23 nL of compounds dissolved in DMSO, positive controls or DMSO only was transferred to the assay plate by a pin tool. The plates were incubated at 37 C for 16 hours. After 1 uL of LiveBLAzerTM B/G FRET substrate was added using a Flying Reagent Dispenser, the plates were incubated at room temperature for 2 hours, and fluorescence intensity was measured by an Envision plate reader.
For cell viability readout that measures cytotoxicity, 4 ul/well of CellTiter-Glo reagent was added into the assay plates using a Flying Reagent Dispenser. After 30 min incubation at room temperature, the luminescence intensity in the plates was measured using a ViewLux plate reader.
Take `C[C@@H]1[C@H](O)[C@@H](C)/C=C/C=C\C=C\C=C\C=C\C=C\C=C\[C@H](O[C@@H]2O[C@H](C)[C@@H](O)[C@H](N)[C@@H]2O)C[C@@H]2O[C@](O)(C[C@@H](O)C[C@@H](O)[C@H](O)CC[C@@H](O)C[C@@H](O)CC(=O)O[C@H]1C)C[C@H](O)[C@H]2C(=O)O` (stereo in doubt): the Potency entry was “inactive”.
Take `CC(=O)NNC(C)=O`: the “activity change, negative = cytotoxicity” value is -3.75% [at 95.3 µM] (inactive).
On to `CSSc1ccoc1C`, for which the “activity change, negative = cytotoxicity” value was 15.8% (inactive).
Still for that read-out and setting: the value for `CC(=O)NCCO` was 14.3% (inactive).
Still for that read-out and setting: the value for `Nc1ccc(F)cc1` was 17.1% [at 95.3 µM] (inactive).
Same read-out and setting: as for `CCCCCCCC(=O)OCCCCCC`, the figure is 12.3% (inactive); as for `C1CCCCC1`, -13.7% [at 95.3 µM] (inactive); as for `COc1cc(OC)c2ccc(=O)oc2c1`, 10.7% (inactive).
For the compound `COC(CC(C)CCCC(C)(C)O)OC` (stereo not given), the “activity change, negative = cytotoxicity” value was 15.7% (inactive).
For `C=CC(=O)O`, the Potency result is “inactive”.
`CCCCOC(=O)CCCCC(=O)OCCCC`: the “activity change, negative = cytotoxicity” value was -11% (inactive).
On the same count and under the same terms, as for `SCCc1cnccn1`, the figure is -14.3% (inactive); as for `CC(CO)(CO)C(=O)O`, 9.7% [at 95.3 µM] (inactive); as for `CSCC[C@H](NC(=O)[C@H](Cc1c[nH]c2ccccc12)NC(=O)CCNC(=O)OC(C)(C)C)C(=O)N[C@@H](CC(=O)O)C(=O)N[C@@H](Cc1ccccc1)C(N)=O`, 11% (inactive).
Turning to `Cc1ccc(S(=O)(=O)NC(=O)NC2CCCCC2)cc1`, the “activity change, negative = cytotoxicity” value was -11% (inactive).
Take `CCc1ccc(C)cc1`: the “activity change, negative = cytotoxicity” value was -18.7% (inactive).
Still for that read-out and setting: the value for `Cc1cccc(C)c1NC(=O)c1cc(S(N)(=O)=O)c(Cl)cc1O` was 14.3% (inactive).
Same read-out and setting: the value for `O=C1OC[C@H](Cc2cccc(O)c2)[C@H]1Cc1cccc(O)c1` was 19.1% [at 39.1 µM] (inactive).
Consider `CCCCCc1ccco1`, for which the Potency is 39.8 µM (active).
Regarding `CCCCCCCC(=O)Oc1c(Br)cc(C#N)cc1Br`, the “activity change, negative = cytotoxicity” value is 6.54% (inactive).
Same read-out and setting: the value for `COC(OC)OC` was 17.1% (inactive); that for `ClC1=C(Cl)C1(Cl)Cl` was 13.1% [at 95.3 µM] (inactive); that for `CC(C)CC(O)CC(C)C` was 13.6% (inactive).
Same read-out and setting: as for `CCN(CC)CCNC(=O)c1cc(Cl)c(N)cc1OC`, the figure is -12% (inactive).
Consider `CC1CCC(C(C)CS)CC1S` (stereo not given), for which the Potency was 54.5 µM (active).
As for `CCOC(=O)c1c(N)sc2c1CCN(Cc1ccccc1)C2`, the “activity change, negative = cytotoxicity” value is -9.46% (inactive).
In the case of `O=C1CC[C@@H](C(=O)O)N1`, the “activity change, negative = cytotoxicity” value was 9.11% (inactive).
Turning to `CC(=O)OCC(C)C`, the “activity change, negative = cytotoxicity” value is 12.6% (inactive).
`CC1=CC[C@@H]2C[C@H]1C2(C)C`: the activity change, negative = cytotoxicity was 5.84% [at 17.9 µM] (inactive).
Same read-out and setting: the value for `O=C(CCS)OCC(COC(=O)CCS)(COC(=O)CCS)COC(=O)CCS` was -13.3% (inactive); that for `O=C(Oc1ccccc1)c1ccc2ccccc2c1O` was -13.4% (inactive).
For `CC(=O)Oc1cccc(O)c1`, the “activity change, negative = cytotoxicity” value is 17.3% (inactive).
Same read-out and setting: as for `Cc1c[nH]c2ccccc12`, the figure is -17.9% (inactive); as for `COc1ccc(C)cc1`, -20.3% (inactive); as for `CCNc1nc(N)nc(Cl)n1`, 14.9% (inactive).
On the same count and under the same terms, as for `Nc1ccc(N=Nc2ccc(N)cc2)cc1`, the figure is -4.76% (inactive); as for `Nc1ccc(NC(=O)c2ccc(N)cc2)cc1`, -16.2% (inactive).
The same measure, in the same setting: as for `COc1ccc(C(=O)NCc2ccc(OCCN(C)C)cc2)cc1OC`, the figure is 17.3% (inactive); as for `CCCCC[C@H](O)/C=C/[C@H]1[C@H](O)CC(=O)[C@@H]1C/C=C\CCCC(=O)O`, 18.5% (inactive); as for `CC(C)(C)C1(CCc2ccc(Cl)cc2)CO1` (stereo not given), 18.2% (inactive).
